Records with an inconclusive call do not appear. The source made the active and inactive calls. Unless noted, the rule behind the calls is not given here.
Key:
[1] = qHTS profiling of the MIPE4 collection as inhibitors of Plasmodium falciparum (3D7) proliferation (AID 743344);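 note: scaled between DMSO vehicle wells and 0.29 µM artemisinin as full inhibition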; details: P. falciparum 3D7 in erythrocytes, SYBR Green DNA fluorescence, 72 h; at 28.5 µM unless noted
In short: (§1)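 Parasite DNA was quantified by SYBR Green I fluorescence (ex 485, em 535 nm) after overnight lysis in saponin/Triton buffer at room temperature. Cultures at 0.3% parasitemia and 2.5% hematocrit were first exposed to compound for 72 h at 37 C; signals were normalised to artemisinin (0.29 uM) and vehicle wells.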

[2] = qHTS profiling of the MIPE4 collection as inhibitors of Plasmodium falciparum (DD2) proliferation (AID 743345); details: P. falciparum Dd2 in erythrocytes, SYBR Green DNA, 72 h; at 28.5 µM unless noted
In short: as §1

[3] = qHTS profiling of the MIPE4 collection as inhibitors of Plasmodium falciparum (DD2) proliferation (Rep 2) (AID 743346); details: P. falciparum Dd2 in erythrocytes, SYBR Green DNA, 72 h; at 28.5 µM unless noted
In short: as §1

[4] = High-throughput drug toxicity screening in the BPDCN cell line Gen2.2 (AID 1224824); details: Gen2.2 BPDCN cells; at 45.8 µM (top of the series) unless noted;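 note: cells exposed to compounds for 48 h before reading; 100% = DMSO and 0% = bortezomib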
In short: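 Readout is ATP luminescence from Gen2.2 cells after two days of drug exposure in serum-containing medium at 37 °C. Values express percent activity, with vehicle defining full signal and 9.2 uM bortezomib defining zero.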

[5] = qHTS assay for measurement of the activity of small molecule inhibitors on Zika virus induced Caspase-3 activity in human iPSC derived neural progenitor cells (hNPCs) (AID 1224857; active = well fitted curve in the direction sought with a large enough effect; an effect the other way counts as inactive or inconclusive; note: nearly all actives have a fitted effect of over 65% in size; note: potency is the fitted concentration of half-maximal effect)
In short: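 Quantitative HTS format: human iPSC neural progenitors, 1 h compound pretreatment, ZIKV 2 FFU/cell for 6 h at 37 C. Percent inhibition derived from luminescent caspase-3/7 signal between uninfected and infected controls.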

[6] = qHTS assay for measurement of the activity of small molecule inhibitors on Zika virus induced Caspase-3 activity in human astrocytoma cells (AID 1224859; active = well fitted curve in the direction sought with a large enough effect; an effect the other way counts as inactive or inconclusive; note: potency is the fitted concentration of half-maximal effect)
In short: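 Readout is luminescence from Caspase-Glo 3/7 added after a 6 h ZIKV infection (2 FFU/cell) of compound-pretreated (1 h) SNB-19 cells; data expressed as % inhibition versus uninfected and infected wells.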

[7] = qHTS Screen of the MIPE 4.0 Collection Against Ewings Sarcoma (RDES) (AID 1259252; active = well fitted curve in the direction sought with a large enough effect; an effect the other way counts as inactive or inconclusive; note: nearly all actives have a fitted effect of over 35% in size; note: potency is the fitted concentration of half-maximal effect)
In short: (§2)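 Viability screen: 48 h incubation at 37C, 95% humidity, 5% CO2 with serially titrated compound, followed by CellTiter-Glo readout.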

[8] = qHTS Screen of the MIPE 4.0 Collection Against Ewings Sarcoma (TC71) (AID 1259253; active = well fitted curve in the direction sought with a large enough effect; an effect the other way counts as inactive or inconclusive; note: nearly all actives have a fitted effect of over 40% in size; note: potency is the fitted concentration of half-maximal effect)
In short: as §2

[9] = qHTS Screen of the MIPE 4.0 Collection Against Ewings Sarcoma (EW8) (AID 1259255; active = well fitted curve in the direction sought with a large enough effect; an effect the other way counts as inactive or inconclusive; note: nearly all actives have a fitted effect of over 35% in size; note: potency is the fitted concentration of half-maximal effect;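 for viability: 100% = DMSO-treated cells and 0% = medium-only wells without cells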)
In short: as §2

[10] = qHTS profiling of the MIPE4 collection as inhibitors of Plasmodium falciparum (HB3) proliferation (AID 743347);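 note: plate controls were DMSO vehicle wells for no effect and artemisinin wells for full effect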; details: P. falciparum HB3 in erythrocytes, SYBR Green DNA, 72 h; at 28.5 µM unless noted
In short: as §1

[11] = qHTS Screen of the MIPE 4.0 Collection Against Ewings Sarcoma (TC32) (AID 1259256; active = well fitted curve in the direction sought with a large enough effect; an effect the other way counts as inactive or inconclusive; note: nearly all actives have a fitted effect of over 45% in size; note: potency is the fitted concentration of half-maximal effect)
In short: as §2

[12] = qHTS assay to identify small molecule inhibitors of chordoma cells - UCH-2 (AID 1259356; active = well fitted curve in the direction sought with a large enough effect; an effect the other way counts as inactive or inconclusive; note: % is set by controls: 0 for no effect and ±100 for the full control effect)
[13] = qHTS profiling for inhibitors of Plasmodium falciparum (HB3) proliferation (AID 743324; active = well fitted curve in the direction sought with a large enough effect; an effect the other way counts as inactive or inconclusive;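 note: 100% = DMSO vehicle wells and 0% = artemisinin-treated control wells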); details: Plasmodium falciparum HB3 blood-stage proliferation; at 28.7 µM (top of the series) unless noted
In short: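 SYBR Green fluorescence (485 ex/535 em) of lysed cultures, incubated overnight at room temperature in the dark, quantifies parasite DNA. Infected erythrocytes at 0.3% parasitemia and 2.5% hematocrit were exposed 72 h; values normalized to DMSO and 0.29 uM artemisinin controls.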

Structure (SMILES) | parasite growth, % of DMSO control [1] | parasite growth remaining, % of DMSO control (lower = more inhibition) [2] | parasite growth, % of control (lower = inhibition) [3] | cell viability, % of control (lower = more cytotoxic) [4] | Potency [5] | Potency [6] | Potency [7] | Potency [8] | Potency [9] | growth, % of control [10] | Potency [11] | outcome [12] | remaining proliferation (% of control), lower = more inhibition [13]
C=C1c2cccc(O)c2C(O)=C2C(=O)[C@@]3(O)C(O)=C(C(N)=O)C(=O)[C@@H](N(C)C)[C@@H]3[C@@H](O)[C@H]12 | 23.7% | 36.4% | 24.1% | 88.8% | inactive | inactive | 20.9 µM (active) | 20.9 µM (active) | 23.5 µM (active) | – | – | – | –
O=C1NC(=O)C(=Cc2ccc(-c3ccc(F)cc3O)o2)S1 | 34.3% | 71.3% | 61.3% | 31.9% | 16.6 µM (active) | 14.8 µM (active) | – | 23.5 µM (active) | 18.7 µM (active) | 34.2% | 23.5 µM (active) | – | –
Fc1ccc(C(c2ccc(F)cc2)N2CCN(CC=Cc3ccccc3)CC2)cc1 | 6.36% | 14.4% | 44.1% | 18.7% | inactive | inactive | inactive | – | 16.6 µM (active) | 5.16% | – | inactive | –
CC1(C)CC(=O)c2c(C(F)(F)F)nn(-c3ccc(C(N)=O)c(NC4CCC(O)CC4)c3)c2C1 (stereo unspecified) | 5.39% | 8.63% | – | 8.13% | inactive | inactive | – | 0.0935 µM (active) | 0.148 µM (active) | 3.53% | 0.0833 µM (active) | – | –
COc1nccc(-c2c(-c3ccc(F)cc3)ncn2C2CCNCC2)n1 | 36.4% | 51.4% | – | 136% | inactive | inactive | – | 5.9 µM (active) | 9.35 µM (active) | 35.6% | 16.6 µM (active) | – | –
O=C(O)C1=NC(C(=O)O)CC(C=CN2c3cc(O)c(OC4OC(CO)C(O)C(O)C4O)cc3CC2C(=O)O)=C1 (stereo unspecified) | 93% | 104% | 76.3% | 267% | inactive | – | – | inactive | inactive | 92% | – | – | –
CNC(=O)c1c(-c2ccc(F)cc2)oc2cc(N(CCO)S(C)(=O)=O)c(C3CC3)cc12 | 4.82% | 10.4% | 14.1% | 64.5% | inactive | – | 18.7 µM (active) | – | – | 4.16% | inactive | – | –
c1ccc(CNc2nc(N3CCOc4ccccc43)nc3c2CCCC3)cc1 | 10.7% | 70.4% | 21.3% | 233% | inactive | inactive | inactive | – | – | 8.4% | inactive | – | –
COc1cc(N2CCN(C)CC2)ccc1Nc1nc(N)c(C(=O)c2c(Cl)cccc2Cl)s1 | 20.2% | 8.77% | 14.6% | 72.5% | inactive | inactive | 13.2 µM (active) | – | 16.6 µM (active) | 21.1% | 10.5 µM (active) | – | –
Nc1nc(Cl)nc2c1ncn2[C@@H]1O[C@H](CO)[C@@H](O)[C@H]1F | 81.5% | 97.5% | – | 159% | – | inactive | inactive | – | inactive | 96.1% | – | – | –
NCc1c[nH]c(=S)n1[C@H]1CCc2c(F)cc(F)cc2C1 | 15.7% | 12.9% | 13.8% | 61.4% | inactive | inactive | – | 20.9 µM (active) | 23.5 µM (active) | 4.48% | 23.5 µM (active) | – | –
COc1ccc(-c2cc3nccn3c(Nc3ncccc3C(N)=O)n2)cc1OC | 4.5% | 9.28% | 5.75% | 47.7% | inactive | – | 14.8 µM (active) | 2.64 µM (active) | – | 2.93% | – | – | –
C[C@@H]1C[C@H]2[C@@H]3CCC4=CC(=O)C=C[C@]4(C)[C@@]3(F)[C@@H](O)C[C@]2(C)[C@@]1(O)C(=O)CO | 55.8% | 90.6% | 60.4% | 184% | inactive | inactive | inactive | inactive | inactive | 9.35% | – | – | –
CCNC(=O)CCCC=CC[C@@H]1[C@H](C=CC(O)CCc2ccccc2)[C@@H](O)C[C@@H]1O (stereo partly specified) | 63.1% | 127% | 60.3% | 108% | inactive | inactive | – | inactive | 23.5 µM (active) | 74.9% | – | – | –
CC(C)(CO)[C@@H](O)C(=O)NCCC(=O)O | – | 101% | 114% | 85% | – | inactive | 20.9 µM (active) | – | – | 102% | – | – | –
CC1C(=O)OC2C(O)C34C5CC(C(C)(C)C)C36C(OC(=O)C6O)OC4(C(=O)O5)C12O (stereo unspecified) | – | 94.5% | 85.6% | 158% | inactive | inactive | 13.2 µM (active) | 14.8 µM (active) | – | 83.4% | inactive | – | –
O=C1NC(=O)C(c2cnc3ccccn23)=C1c1cn2c3c(cccc13)CN(C(=O)N1CCOCC1)CC2 | 22.1% | 88% | 59.2% | 36.5% | inactive | – | 5.26 µM (active) | 23.5 µM (active) | – | – | 16.6 µM (active) | – | 10.8%
CCN1CCC(n2cc(CNc3cc(Cl)c4ncc(C#N)c(Nc5ccc(F)c(Cl)c5)c4c3)nn2)CC1 | – | 12.5% | – | 35.5% | 18.7 µM (active) | inactive | – | 18.7 µM (active) | – | 7.52% | 18.7 µM (active) | – | –
C=C1[C@H](n2cnc3c(=O)[nH]c(N)nc32)C[C@H](O)[C@H]1CO | 53.5% | 88% | – | 147% | inactive | inactive | 9.35 µM (active) | 14.8 µM (active) | – | 42.8% | inactive | – | –
